The results in this text go back to PubChem BioAssay (NCI).

About 83,000 compounds went through this panel and 20% of them were active in at least one assay; those are over-represented in the sample as a whole.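 Values shown are percent growth following 48 h exposure of cells in 96-well plates to a single concentration of compound; below 10 was considered active.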 Values without a mark were called inactive. Active and inactive are the calls of the source.

What all share (assay): NCI-60 one-dose screen, 48 h (100 = growth as untreated, 0 = no growth, -100 = all killed)
What all share (details): 10 µM unless noted

For experiment [1], the system named is NCI-H23 lung.
For experiment [2], the system named is NCI-H226 lung.
The subject of experiment [3] is NCI-H322M lung.
Experiment [4] deals with HOP-62 NSCLC.
Experiment [5] has as its system NCI-H460 lung.
Experiment [6] concerns HOP-92 NSCLC.
Experiment [7] relates to A549/ATCC NSCLC.
The subject of experiment [8] is 786-0 renal.
For experiment [9], the system named is COLO 205 colon.
Experiment [10] concerns DU-145 prostate.
Experiment [11] relates to K-562 leukemia.
Experiment [12] concerns MALME-3M melanoma.
In experiment [13] the test system is MDA-MB-231 breast.
Experiment [14] concerns RXF 393 renal.
The test system of experiment [15] is SF-268 CNS.
Experiment [16] relates to SF-295 CNS.
Experiment [17] has as its system SF-539 CNS.
The subject of experiment [18] is M14 melanoma.
The test system of experiment [19] is UACC-257 melanoma.

Take `Cc1nn(-c2ccccc2)c2nc(N)c(C3=NCCO3)nc12`: the growth in experiment [1] was 96.9%; in experiment [2], 93.6%; in experiment [3], 89.5%; in experiment [4] it was 81.2%; in [5], 97.7%; in [6] it was 43.6%. The growth in [7] was 86.5%; in experiment [8], 99.7%; in experiment [9], 94.1%; in [10], 114%; in [11], 102%; in experiment [12] it was 88.6%. Also, the growth in [13] is 87%; in experiment [14], 108%; in experiment [15] it was 111%; in experiment [16], 90.8%; in [17], 99.6%; in [18] it was 105%.

Turning to `CC(=O)/C(=C/c1ccc(Cl)cc1)C(=O)c1ccccc1`, the growth in experiment [1] is 88.6%; in experiment [2], 107%; in experiment [3] it was 101%; in [4], 95.5%; in [5] it was 99.7%; in [6], 62.5%. For the same molecule, the growth in experiment [7] was 94.8%; in [8], 93.9%; in [9], 111%; in [10], 99.6%; in experiment [11] it was 61.8%; in [12] it was 103%. In addition, the growth in [13] was 96.1%; in experiment [14] it was 100%; in experiment [15], 82.8%; in experiment [16] it was 60.2%; in experiment [17], 101%; in experiment [18], 86%.

Regarding `FC(F)(F)c1ccc(-c2cnc(-c3nn[nH]n3)nc2NC2CCCCCC2)cc1`, the growth in [1] was 66% [50 µM]; in experiment [2], 70.9% [50 µM]; in experiment [3], 51.1% [50 µM]; in experiment [4], 63.7% [50 µM]; in experiment [5] it was 34.6% [50 µM]; in experiment [6], -8.27% [50 µM] (active). The growth in experiment [7] was 81.1% [50 µM]; in experiment [8] it was 49.8% [50 µM]; in experiment [9], 95% [50 µM]; in experiment [10], 64% [50 µM]; in experiment [11], 20% [50 µM]; in [12], 69.5% [50 µM]. The growth in [13] is 64.1% [50 µM]; in [14], 88.7% [50 µM]; in [15] it was 47.8% [50 µM]; in experiment [17] it was 64% [50 µM]; in experiment [19], 81.6% [50 µM]; in experiment [18], 53.2% [50 µM].

Regarding `Cc1ccc(C2=Nc3c(ccc4c(C)c(C)c(=O)oc34)OC2)cc1`, the growth in [1] was 97.4%; in experiment [2] it was 101%; in [3] it was 90.2%; in experiment [4], 97.3%; in experiment [5], 102%; in experiment [6], 87.1%. Further, the growth in [7] was 99.5%; in experiment [8] it was 93.6%; in experiment [9], 111%; in experiment [10], 106%; in [11], 95.4%; in [12] it was 104%. In addition, the growth was 105% in experiment [13]; 109% in experiment [14]; 108% in [15]; 94.3% in experiment [16]; 103% in [18].

For the molecule `O=C1c2cccc3c([N+](=O)[O-])ccc(c23)C(=O)N1CCCCl`, the growth in experiment [1] was -74.8% [100 µM] (active); in experiment [2] it was -54.1% [100 µM] (active); in experiment [3], -96.2% [100 µM] (active); in [4], -92.4% [100 µM] (active); in [5], -34.7% [100 µM] (active); in [6] it was -82.5% [100 µM] (active). The growth was -73.7% [100 µM] (active) in [7]; -83.8% [100 µM] (active) in experiment [8]; -80.4% [100 µM] (active) in experiment [9]; -82.1% [100 µM] (active) in [10]; -25.8% [100 µM] (active) in experiment [11]; -73.9% [100 µM] (active) in experiment [12]. Moreover, the growth in experiment [13] is -93.1% [100 µM] (active); in [14] it was -83.3% [100 µM] (active); in [15] it was -78.9% [100 µM] (active); in [16], -92% [100 µM] (active); in [19], -97% [100 µM] (active); in experiment [18], -85.6% [100 µM] (active).

In the case of `O=C1CSC(c2ccccc2Cl)N1c1nnc(Cn2nnc3ccccc32)o1` (stereo not drawn), the growth was 80.6% in [1]; 96.1% in [2]; 80.9% in experiment [3]; 91.9% in experiment [4]; 88% in experiment [5]; 56.8% in experiment [6]. The growth in experiment [7] is 59.9%; in [8] it was 88.7%; in [9], 106%; in experiment [10] it was 91.8%; in experiment [11], 69.6%; in [12], 127%. The growth in [13] is 77.1%; in experiment [14], 90.1%; in [15] it was 84.2%; in experiment [17], 89%; in experiment [19] it was 94.7%; in [18] it was 89.8%.

Take `CC(NNC(=S)N1CCCCCC1)c1ccc2ccccc2n1` (stereo not drawn): the growth is 60.9% in experiment [1]; 45.3% in experiment [2]; 27.2% in [3]; 42.7% in [4]; 12.5% in [5]; 65.7% in experiment [6]. For the same molecule, the growth was 13.9% in experiment [7]; 40% in experiment [8]; 20.1% in [9]; 36.2% in experiment [10]; 18.2% in experiment [11]; 29.1% in [12]. In addition, the growth is 41.6% in experiment [13]; 58.3% in [14]; 39.7% in [15]; -10.9% (active) in experiment [16]; 18.6% in experiment [17]; 21% in experiment [18].

As to `Cc1nn2c(/C=C3/C(=O)Nc4cc(Cl)ccc43)c(-c3ccccc3)nc2s1`, the growth in experiment [1] is 34.9%; in experiment [2] it was 95.2%; in [3], 31%; in experiment [4], 20.4%; in experiment [5], 13.6%; in experiment [6], -27.8% (active). Also, the growth was -28.7% (active) in experiment [7]; -74.8% (active) in experiment [8]; 21.8% in [9]; 33.4% in experiment [10]; 23.5% in [11]; -64.6% (active) in experiment [12]. For the same molecule, the growth in [13] was 8.57% (active); in [14], -18% (active); in experiment [15], 50.1%; in experiment [17], -41.4% (active); in experiment [19] it was -29% (active); in [18], 22.2%.
